From the supplement of paper PMC9446081
± gives the standard deviation of the averaged measurements.

Assays:
Experiment in all cases: relative enzymatic activity vs untreated control (fraction); higher = less inhibition
Conditions in all cases: 100 µM; incubation time: 2 h at 37 C
[1] = tested on: DNA gyrase
Protocol: (§1)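 In vitro enzymatic inhibition assays (ProFoldin kits) for 12 purified essential E. coli enzymes or complexes, each treated with 218 active antibacterial compounds at 100 µM for 2 h at 37°C. Read-outs were fluorescence or absorbance (phosphate detection, dye binding), converted to activity via standard curves and expressed relative to untreated DMSO controls.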

[2] = molecular target: DNA helicase (UniProt P0ACB1)
Sequence of DNA helicase (P0ACB1 whole entry): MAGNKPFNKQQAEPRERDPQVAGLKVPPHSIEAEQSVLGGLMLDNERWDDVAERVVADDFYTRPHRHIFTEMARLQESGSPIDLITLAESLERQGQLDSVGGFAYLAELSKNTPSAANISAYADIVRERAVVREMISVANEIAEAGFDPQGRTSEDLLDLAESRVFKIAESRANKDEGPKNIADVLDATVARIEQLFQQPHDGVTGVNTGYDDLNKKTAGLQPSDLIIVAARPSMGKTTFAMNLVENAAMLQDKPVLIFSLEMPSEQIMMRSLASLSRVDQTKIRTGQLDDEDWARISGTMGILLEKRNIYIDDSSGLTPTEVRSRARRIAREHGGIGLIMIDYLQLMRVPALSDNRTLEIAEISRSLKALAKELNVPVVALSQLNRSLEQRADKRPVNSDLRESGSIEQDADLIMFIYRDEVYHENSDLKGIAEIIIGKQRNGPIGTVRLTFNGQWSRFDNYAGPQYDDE
Protocol: as §1

[3] = molecular target: DNA ligase (UniProt B1XA82)
Sequence of DNA ligase (B1XA82 whole entry): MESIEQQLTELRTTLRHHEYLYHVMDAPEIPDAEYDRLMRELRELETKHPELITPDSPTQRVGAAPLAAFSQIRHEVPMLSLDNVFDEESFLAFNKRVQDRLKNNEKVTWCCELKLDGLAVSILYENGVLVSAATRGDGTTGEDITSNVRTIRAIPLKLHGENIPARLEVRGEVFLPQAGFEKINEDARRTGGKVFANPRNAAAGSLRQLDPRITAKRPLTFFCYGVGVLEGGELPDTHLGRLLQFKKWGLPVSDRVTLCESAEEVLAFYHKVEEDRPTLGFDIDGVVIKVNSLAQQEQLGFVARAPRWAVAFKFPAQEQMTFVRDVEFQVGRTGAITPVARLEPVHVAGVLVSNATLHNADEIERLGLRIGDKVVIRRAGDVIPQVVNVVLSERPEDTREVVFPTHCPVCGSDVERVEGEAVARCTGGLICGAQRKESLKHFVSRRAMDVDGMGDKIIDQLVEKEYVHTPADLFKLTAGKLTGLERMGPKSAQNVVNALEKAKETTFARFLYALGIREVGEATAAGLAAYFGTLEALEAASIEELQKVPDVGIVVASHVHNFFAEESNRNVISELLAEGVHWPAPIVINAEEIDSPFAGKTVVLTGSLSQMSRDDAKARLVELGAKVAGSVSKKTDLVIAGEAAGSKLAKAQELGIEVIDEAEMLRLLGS
Protocol: as §1

[4] = molecular target: DNA polymerase (UniProt P10443)
Sequence of DNA polymerase (P10443 whole entry): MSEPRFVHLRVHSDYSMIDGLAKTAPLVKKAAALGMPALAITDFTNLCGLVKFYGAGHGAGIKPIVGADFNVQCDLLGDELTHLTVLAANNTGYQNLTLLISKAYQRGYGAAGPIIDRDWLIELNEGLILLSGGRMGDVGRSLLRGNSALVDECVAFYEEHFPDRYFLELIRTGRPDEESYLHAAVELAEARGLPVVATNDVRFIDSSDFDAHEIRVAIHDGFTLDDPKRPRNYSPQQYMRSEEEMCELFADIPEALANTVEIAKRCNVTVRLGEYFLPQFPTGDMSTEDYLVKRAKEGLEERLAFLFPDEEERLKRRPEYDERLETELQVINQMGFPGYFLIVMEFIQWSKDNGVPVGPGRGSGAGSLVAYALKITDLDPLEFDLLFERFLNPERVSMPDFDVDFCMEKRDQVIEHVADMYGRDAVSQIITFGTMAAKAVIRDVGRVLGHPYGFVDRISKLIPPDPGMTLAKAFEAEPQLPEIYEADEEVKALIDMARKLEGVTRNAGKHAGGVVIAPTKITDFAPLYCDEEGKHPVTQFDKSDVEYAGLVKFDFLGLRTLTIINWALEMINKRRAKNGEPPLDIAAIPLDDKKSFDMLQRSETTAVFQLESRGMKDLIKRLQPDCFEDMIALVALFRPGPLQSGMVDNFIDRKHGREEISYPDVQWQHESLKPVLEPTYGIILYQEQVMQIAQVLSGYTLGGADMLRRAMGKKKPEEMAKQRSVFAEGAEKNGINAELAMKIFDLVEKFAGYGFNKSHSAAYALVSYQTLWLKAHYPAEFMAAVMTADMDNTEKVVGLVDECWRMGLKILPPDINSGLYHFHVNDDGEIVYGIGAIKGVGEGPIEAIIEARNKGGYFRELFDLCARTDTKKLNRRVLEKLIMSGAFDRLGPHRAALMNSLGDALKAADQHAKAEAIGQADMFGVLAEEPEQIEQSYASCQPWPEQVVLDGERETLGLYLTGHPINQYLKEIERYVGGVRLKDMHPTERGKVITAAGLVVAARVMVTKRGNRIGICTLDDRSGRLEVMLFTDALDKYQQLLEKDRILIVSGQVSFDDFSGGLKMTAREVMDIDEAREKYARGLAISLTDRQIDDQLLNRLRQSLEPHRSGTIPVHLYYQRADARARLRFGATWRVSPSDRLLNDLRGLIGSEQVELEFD
Protocol: as §1

[5] = molecular target: DNA primase (UniProt P0ABS7)
Sequence of DNA primase (P0ABS7 whole entry): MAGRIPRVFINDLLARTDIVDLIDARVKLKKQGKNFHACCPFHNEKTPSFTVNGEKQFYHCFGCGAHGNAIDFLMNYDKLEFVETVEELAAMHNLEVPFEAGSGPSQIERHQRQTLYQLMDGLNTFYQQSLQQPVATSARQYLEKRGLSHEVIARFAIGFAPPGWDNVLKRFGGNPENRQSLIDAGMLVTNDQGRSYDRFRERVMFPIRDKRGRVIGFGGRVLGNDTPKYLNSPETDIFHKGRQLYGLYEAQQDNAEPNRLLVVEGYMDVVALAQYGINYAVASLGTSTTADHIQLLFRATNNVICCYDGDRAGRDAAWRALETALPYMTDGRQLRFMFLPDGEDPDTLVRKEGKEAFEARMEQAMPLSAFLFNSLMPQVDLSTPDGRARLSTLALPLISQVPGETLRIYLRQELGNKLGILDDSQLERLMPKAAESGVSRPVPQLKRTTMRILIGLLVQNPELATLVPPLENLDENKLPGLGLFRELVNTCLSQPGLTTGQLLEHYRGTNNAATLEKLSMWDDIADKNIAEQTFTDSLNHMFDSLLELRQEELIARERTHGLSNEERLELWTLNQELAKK
Protocol: as §1

[6] = molecular target: GlmU (UniProt A7ZTU1)
Sequence of GlmU (A7ZTU1 whole entry, looked up): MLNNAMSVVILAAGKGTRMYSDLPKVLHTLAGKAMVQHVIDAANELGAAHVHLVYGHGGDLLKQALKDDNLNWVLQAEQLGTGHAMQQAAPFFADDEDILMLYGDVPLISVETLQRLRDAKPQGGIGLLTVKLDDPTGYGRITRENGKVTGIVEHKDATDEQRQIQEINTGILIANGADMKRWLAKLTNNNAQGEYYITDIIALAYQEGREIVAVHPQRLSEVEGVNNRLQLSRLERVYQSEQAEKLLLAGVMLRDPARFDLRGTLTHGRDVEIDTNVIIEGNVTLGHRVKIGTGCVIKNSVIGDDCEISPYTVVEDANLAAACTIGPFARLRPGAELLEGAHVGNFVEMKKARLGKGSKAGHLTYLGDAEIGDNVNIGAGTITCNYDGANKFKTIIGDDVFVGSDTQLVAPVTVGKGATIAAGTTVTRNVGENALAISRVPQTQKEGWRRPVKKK
Protocol: as §1

[7] = molecular target: Guanlyate kinase (UniProt Q0TBG1)
Sequence of Guanlyate kinase (Q0TBG1 whole entry): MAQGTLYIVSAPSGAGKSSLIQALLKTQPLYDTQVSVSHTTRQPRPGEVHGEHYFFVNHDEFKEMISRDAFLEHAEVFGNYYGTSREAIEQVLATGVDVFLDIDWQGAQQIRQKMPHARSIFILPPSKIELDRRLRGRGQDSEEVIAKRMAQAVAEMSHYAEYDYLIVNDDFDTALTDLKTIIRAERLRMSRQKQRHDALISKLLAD
Protocol: as §1

[8] = molecular target: MurA (UniProt Q3YX52)
Sequence of MurA (Q3YX52 whole entry): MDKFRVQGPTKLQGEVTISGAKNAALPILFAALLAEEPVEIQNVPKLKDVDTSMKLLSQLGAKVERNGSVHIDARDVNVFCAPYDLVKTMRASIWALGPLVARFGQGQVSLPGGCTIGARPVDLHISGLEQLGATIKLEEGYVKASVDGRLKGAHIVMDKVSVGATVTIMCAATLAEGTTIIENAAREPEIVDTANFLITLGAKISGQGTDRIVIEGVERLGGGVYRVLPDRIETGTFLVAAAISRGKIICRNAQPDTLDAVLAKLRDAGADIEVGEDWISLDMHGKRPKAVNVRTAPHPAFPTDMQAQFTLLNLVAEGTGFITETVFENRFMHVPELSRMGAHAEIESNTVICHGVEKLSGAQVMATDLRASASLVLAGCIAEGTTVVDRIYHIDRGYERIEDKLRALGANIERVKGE
Protocol: as §1

[9] = molecular target: T1, MurD (UniProt P14900)
T1 sequence (whole entry): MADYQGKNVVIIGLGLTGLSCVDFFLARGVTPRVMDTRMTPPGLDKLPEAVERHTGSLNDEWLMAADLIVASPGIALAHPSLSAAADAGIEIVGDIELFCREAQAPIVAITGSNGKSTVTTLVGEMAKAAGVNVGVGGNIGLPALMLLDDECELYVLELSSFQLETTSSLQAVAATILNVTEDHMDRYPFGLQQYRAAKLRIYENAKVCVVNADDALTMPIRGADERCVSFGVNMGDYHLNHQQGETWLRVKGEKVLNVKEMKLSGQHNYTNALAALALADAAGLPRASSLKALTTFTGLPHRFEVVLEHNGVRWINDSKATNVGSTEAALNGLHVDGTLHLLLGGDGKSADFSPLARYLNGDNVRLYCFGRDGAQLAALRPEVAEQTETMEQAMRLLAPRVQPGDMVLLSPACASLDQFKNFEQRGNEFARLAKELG
Protocol: as §1

[10] = molecular target: T2, MurF (UniProt P11880)
T2 sequence (whole entry): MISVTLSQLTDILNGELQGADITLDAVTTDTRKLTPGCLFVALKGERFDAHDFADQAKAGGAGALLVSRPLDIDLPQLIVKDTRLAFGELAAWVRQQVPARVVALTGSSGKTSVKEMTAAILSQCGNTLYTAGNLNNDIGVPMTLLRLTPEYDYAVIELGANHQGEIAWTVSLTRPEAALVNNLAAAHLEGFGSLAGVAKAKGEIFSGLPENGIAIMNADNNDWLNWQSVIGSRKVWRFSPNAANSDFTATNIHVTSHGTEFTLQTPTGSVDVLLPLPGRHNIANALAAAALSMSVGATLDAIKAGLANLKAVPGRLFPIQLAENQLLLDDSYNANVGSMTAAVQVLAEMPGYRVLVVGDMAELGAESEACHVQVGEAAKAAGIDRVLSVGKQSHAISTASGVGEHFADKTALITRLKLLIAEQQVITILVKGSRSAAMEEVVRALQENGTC
Protocol: as §1

[11] = tested on: RNA polymerase
Protocol: as §1

Compound | relative enzymatic activity [1] | relative enzymatic activity [2] | relative enzymatic activity [3] | relative enzymatic activity [4] | relative enzymatic activity [5] | relative enzymatic activity [6] | relative enzymatic activity [7] | relative enzymatic activity [8] | relative enzymatic activity [9] | relative enzymatic activity [10] | relative enzymatic activity [11]
CN[C@H]1CN(c2ccc3c(=O)c(C(=O)O)cn(-c4nccs4)c3n2)C[C@@H]1OC | 0.253 ± 0.27 | 0.18 ± 0.16 | 0.706 ± 0.08 | 0.641 ± 0.27 | 0.622 ± 0.13 | 1 ± 0.039 | 0.851 ± 0.064 | 0.603 ± 0.14 | 0.58 ± 0.36 | 0.955 ± 0.21 | 0.769 ± 0.11
Cc1cn([C@H]2C[C@H](N=[N+]=[N-])[C@@H](CO)O2)c(=O)[nH]c1=O | 0.52 ± 0.49 | 0.626 ± 0.26 | 0.932 ± 0.15 | 1.04 ± 0.19 | 0.733 ± 0.041 | 0.944 ± 0.04 | 0.885 ± 0.024 | 0.712 ± 0.092 | 0.491 ± 0.63 | 0.944 ± 0.18 | 0.778 ± 0.13
CC[C@H](C)C[C@H](C)CCCCCCCCC(=O)N[C@H]1C[C@@H](O)[C@@H](NCCN)NC(=O)[C@@H]2[C@@H](O)CCN2C(=O)[C@H]([C@H](O)CCN)NC(=O)[C@H]([C@H](O)[C@@H](O)c2ccc(O)cc2)NC(=O)[C@@H]2C[C@@H](O)CN2C(=O)[C@H]([C@@H](C)O)NC1=O | 0.131 ± 0.067 | 0.0208 ± 0.022 | 0.699 ± 0.13 | 0.2437 ± 0.00079 | 0.766 ± 0.017 | 1.03 ± 0.013 | 1.09 ± 0.022 | 0.522 ± 0.47 | 0.706 ± 0.5 | 1.39 ± 0.62 | 0.408 ± 0.013
COC1C=COC2(C)Oc3c(C)c(O)c4c(O)c(c(C=NN5CCN(C6CCCC6)CC5)c(O)c4c3C2=O)NC(=O)C(C)=CC=CC(C)C(O)C(C)C(O)C(C)C(OC(C)=O)C1C (stereo unspecified) | 0.305 ± 0.28 | 0.66 ± 0.082 | 0.866 ± 0.13 | 0.952 ± 0.37 | 0.647 ± 0.093 | 0.259 ± 0.016 | 0.435 ± 0.013 | 0.144 ± 0.12 | 0.132 ± 0.046 | 0.4854 ± 0.0039 | 0.0856 ± 0.00076
CC[C@H]1OC(=O)C[C@@H](O)[C@H](C)[C@@H](O[C@@H]2O[C@H](C)C[C@H](N(C)C)[C@H]2O)[C@@H](CC=O)C[C@@H](C)C(=O)/C=C/[C@]2(C)O[C@H]2[C@@H]1C | 0.781 ± 0.33 | 0.296 ± 0.13 | 0.912 ± 0.064 | 1.17 ± 0.26 | 0.854 ± 0.017 | 1.0039 ± 0.00034 | 0.968 ± 0.11 | 0.673 ± 0.17 | 0.55 ± 0.38 | 1.06 ± 0.2 | 0.864 ± 0.08
CCC=C(C(=O)NC1C(=O)N2C(C(=O)OCOC(=O)C(C)(C)C)=C(COC(N)=O)CSC12)c1csc(N)n1.Cl (stereo unspecified) | 0.924 ± 0.071 | 0.354 ± 0.016 | 0.883 ± 0.11 | 1.17 ± 0.27 | 0.907 ± 0.088 | 0.939 ± 0.024 | 1.02 ± 0.098 | 0.293 ± 0.18 | 0.576 ± 0.37 | 0.941 ± 0.21 | 0.977 ± 0.094
CN(C)[C@@H]1C(=O)[C@@H](C(N)=O)C(=O)[C@@]2(O)C(=O)[C@H]3C(=O)c4c(O)ccc(Cl)c4[C@@H](O)[C@H]3C[C@@H]12 | 1.05 ± 0.19 | 0.508 ± 0.1 | 0.858 ± 0.066 | 1.17 ± 0.28 | 0.754 ± 0.018 | 1.02 ± 0.063 | 0.831 ± 0.16 | 0.336 ± 0.14 | 0.621 ± 0.42 | 0.975 ± 0.23 | 0.749 ± 0.19
NC(=O)[C@@H]1C(=O)C[C@@H]2C[C@@H]3Cc4cccc(O)c4C(=O)[C@@H]3C(=O)[C@]2(O)C1=O | 1.02 ± 0.18 | 0.519 ± 0.062 | 0.963 ± 0.042 | 0.976 ± 0.11 | 0.822 ± 0.017 | 1.08 ± 0.021 | 0.796 ± 0.086 | 0.328 ± 0.11 | 0.62 ± 0.39 | 1.01 ± 0.2 | 0.715 ± 0.048
COc1c(N2CCNC(C)C2)c(F)cc2c(=O)c(C(=O)O)cn(C3CC3)c12 (stereo unspecified) | 0.0476 ± 0.067 | 0.48 ± 0.021 | 0.942 ± 0.14 | 1.09 ± 0.15 | 0.876 ± 0.017 | 0.989 ± 0.034 | 0.899 ± 0.084 | 0.804 ± 0.16 | 0.577 ± 0.36 | 0.942 ± 0.26 | 0.763 ± 0.0079
CC1COc2c(C3(N)CC3)c(F)cc3c(=O)c(C(=O)O)cn1c23.CS(=O)(=O)O (stereo unspecified) | 0.0382 ± 0.054 | 0.57 ± 0.24 | 0.904 ± 0.083 | 0.511 ± 0.72 | 0.835 ± 0.011 | 0.898 ± 0.045 | 1.02 ± 0.16 | 0.879 ± 0.057 | 0.579 ± 0.4 | 1.07 ± 0.021 | 0.872 ± 0.013
COC(=O)N/N=C/c1ccc([N+](=O)[O-])o1 | 0.742 ± 0.39 | 0.508 ± 0.072 | 0.9684 ± 0.0075 | 0.516 ± 0.72 | 0.841 ± 0.017 | 1.02 ± 0.019 | 0.942 ± 0.11 | 0.255 ± 0.17 | 0.636 ± 0.45 | 0.961 ± 0.21 | 0.918 ± 0.14
NCC[C@H](O)C(=O)N[C@@H]1C[C@H](N)[C@@H](O[C@H]2O[C@H](CN)[C@@H](O)[C@H](O)[C@H]2O)[C@H](O)[C@H]1O[C@H]1O[C@H](CO)[C@@H](O)[C@H](N)[C@H]1O | 0.228 ± 0.0032 | 0.0994 ± 0.0019 | 0.871 ± 0.16 | 0.863 ± 0.26 | 0.508 ± 0.14 | 0.9473 ± 0.0079 | 0.438 ± 0.056 | 0.326 ± 0.1 | 0.608 ± 0.42 | 0.979 ± 0.24 | 0.699 ± 0.083
NC(=O)[C@@H]1CC[C@@H]2CN1C(=O)N2OS(=O)(=O)O | 0.771 ± 0.26 | 0.552 ± 0.18 | 0.834 ± 0.21 | 0.501 ± 0.71 | 0.803 ± 0.037 | 0.998 ± 0.01 | 0.947 ± 0.072 | 0.699 ± 0.17 | 0.604 ± 0.42 | 0.976 ± 0.22 | 0.809 ± 0.13
CN(C)c1ccc(O)c2c1C[C@H]1C[C@H]3[C@H](N(C)C)C(=O)C(C(N)=O)=C(O)[C@@]3(O)C(=O)[C@H]1C2=O | 0.655 ± 0.27 | 0.659 ± 0.38 | 0.8389 ± 0.0033 | 0.961 ± 0.2 | 0.669 ± 0.027 | 0.995 ± 0.035 | 0.701 ± 0.069 | 0.0752 ± 0.015 | 0.623 ± 0.42 | 0.96 ± 0.18 | 0.304 ± 0.052
O=C1C=CC(=O)N1 | 0.511 ± 0.14 | 0.616 ± 0.23 | 0.848 ± 0.071 | 1 ± 0.3 | 0.801 ± 0.014 | 0.973 ± 0.066 | 0.814 ± 0.18 | 0.171 ± 0.052 | 0.533 ± 0.5 | 0.951 ± 0.22 | 0.83 ± 0.2
CC(C)CCCC(=O)N[C@@H](CCNCS(=O)(=O)O)C(=O)N[C@H](C(=O)N[C@@H](CCNCS(=O)(=O)O)C(=O)N[C@H]1CCNC(=O)[C@H]([C@@H](C)O)NC(=O)[C@H](CCNCS(=O)(=O)O)NC(=O)[C@H](CCNCS(=O)(=O)O)NC(=O)[C@H](CC(C)C)NC(=O)[C@H](CC(C)C)NC(=O)[C@H](CCNCS(=O)(=O)O)NC1=O)[C@@H](C)O | 0.555 ± 0.027 | 0.608 ± 0.27 | 1.01 ± 0.41 | 1.14 ± 0.27 | 0.8249 ± 0.007 | 1.0459 ± 0.00074 | 0.666 ± 0.056 | 0.723 ± 0.12 | 0.585 ± 0.35 | 0.903 ± 0.13 | 0.813 ± 0.041
Cc1nnc(SCC2=C(C(=O)[O-])N3C(=O)C(NC(=O)Cn4cnnn4)C3SC2)s1.[Na+] (stereo unspecified) | 1.26 ± 0.15 | 0.672 ± 0.26 |  | 1.45 ± 0.57 | 0.707 ± 0.18 | 0.951 ± 0.036 | 1.13 ± 0.052 | 0.255 ± 0.063 | 0.612 ± 0.43 | 0.89 ± 0.17 | 0.961 ± 0.05
